Results on 40 molecules are retold here after PubChem BioAssay (EPA / NIEHS).

The structures appear in SMILES notation. The source made the active and inactive calls. Rule for the calls: active = hit-call score of the fitted dose curve at least 0.9, where 1 is the maximum; inactive = score below 0.9.

Read-out in this test: Collagen III, COL3A1 (gene 1281)
The experiment in a line: BSK_hDFCGF_CollagenIII: BioMAP Diversity Plus: hDFCGF Assay for Collagen III Biomarker Activity (AID 2283056). The following applies: primary human foreskin fibroblasts; actives raise or lower the signal. Here is the method:
BSK_hDFCGF is a cell-based, multiplexed-readout assay that uses foreskin fibroblast, a human skin primary cell, with measurements taken at 24 hours after chemical dosing in a 96-well plate.BSK_hDFCGF_CollagenIII is an assay component measured in the BSK_hDFCGF assay. It measures Collagen antibody related to regulation of gene expression using ELISA technology.Data from the assay component BSK_hDFCGF_CollagenIII was analyzed into 1 assay endpoint. This assay endpoint, BSK_hDFCGF_CollagenIII, was analyzed with bidirectional fitting relative to DMSO as the negative control and baseline of activity. Using a type of binding reporter, gain or loss-of-signal activity can be used to understand changes in the signaling as they relate to the gene COL3A1. Furthermore, this assay endpoint can be referred to as a primary readout, because this assay has produced multiple assay endpoints where this one serves a signaling function. To generalize the intended target to other relatable targets, this assay endpoint is annotated to the cell adhesion molecules intended target family, where the subfamily is collagen.
The levels of cell surface (or secreted, indicated by the prefix "s") biomarker endpoints were measured by ELISA. Overt cytotoxicity to cells in confluent adherent cultures (all systems other than the BT system) was assessed by measuring total protein levels using sulforhodamine B (SRB) staining in parallel cultures at the time of biomarker measurements, indicated as SRB endpoints. For proliferation assays for adherent cell types, individual cell types are cultured at sub-confluence and relative cell numbers quantified by SRB staining at time points optimized for each system (48 h: 3C and CASM3C systems; 72 h: BT and HDF3CGF systems; 96 h: SAg system). SRB was performed by staining cells with 0.1% SRB after fixation with 10% TCA and reading wells at 560 nm.Viability and proliferation of PBMC (T cells) was quantified by Alamar Blue reduction for the SAg and BT systems. For PBMC viability (referred to as PBMC Cytotoxicity within the assay endpoint names), cells were plated (75,000/well in a 96-well plate) and then chemical samples added for 1 h before addition of activators, SEB and TSST-1 (20 ng/mL final concentration each). Cells were incubated for 90 h. Then, Alamar Blue (20 uL/well) (Invitrogen, Cat DAL1100) was added for 6 h, and the plates were read with a fluorescence microplate reader at 546/580 nm (excitation/emission). For PBMC proliferation, cells were plated and activated as above but incubated for only 16 h prior to addition of Alamar Blue. Plates were read after 6 h.
Consider `CC(Cl)(Cl)C(=O)O`, for which the outcome was inactive.
Regarding `Cc1ccc([N+](=O)[O-])cc1C`, the result was inactive.
In the case of `ClC1=C(Cl)C2(Cl)C3C(Cl)C(Cl)CC3C1(Cl)C2(Cl)Cl` (stereo not given), the AC50 was 6.06 µM (active).
Take `OCC1CO1` (stereo not given): the result was inactive.
Take `Cc1ccc(N)cc1N`: the result was inactive.
Take `CSC(C)(C)C=NO`: the result was inactive.
With `O=P(Oc1ccccc1)(Oc1ccccc1)Oc1ccccc1`, the AC50 is 8.45 µM (active).
As for `CC(O)C(F)(F)C(F)(F)F` (stereo not given), the outcome was inactive.
On the same count and under the same terms, for `O=S(=O)(F)C(F)(F)C(F)(F)C(F)(F)C(F)(F)C(F)(F)C(F)(F)C(F)(F)C(F)(F)F` the value was “inactive”.
As for `CCOP(=S)(Oc1ccc([N+](=O)[O-])cc1)c1ccccc1` (stereo not given), the half-maximal activity concentration (AC50) is 8.08 µM (active).
Regarding `COP(=O)(CCC(=O)NCO)OC`, the result was inactive.
On the same count and under the same terms, for `NC(=O)C(F)(F)C(F)(F)F` the value was “inactive”.
On to `CCCCOCCOP(=O)(OCCOCCCC)OCCOCCCC`, for which the AC50 was 0.016 µM (active).
As to `CCOP(=S)(S)OCC`, the outcome was inactive.
Turning to `CCCCCCCc1ccc(O)cc1`, the AC50 was 15.5 µM (active).
On to `O=C(O)C(Cl)Cl`, for which the outcome was inactive.
Same read-out and setting: for `CC(Cc1ccc(OCC(=O)O)cc1)NCC(O)c1csc(C(F)(F)F)n1` (stereo not given) the value was “inactive”; for `[N-]=[N+]=[N-]`, “inactive”; for `O=C(O)C(F)(F)C(F)(F)C(=O)O`, “inactive”.
The same measure, in the same setting: for `CC(C)(C)c1ccc(O)cc1` the value was “inactive”.
Same read-out and setting: for `c1ccc2c(c1)sc1ccccc12` the value was “inactive”; for `O=C(O)C(F)(F)OC(F)(F)C(F)(F)OC(F)(F)F`, “inactive”.
Take `CCC(C)(C)c1ccc(O)cc1`: the result was inactive.
As to `CCCN(CCC)c1c([N+](=O)[O-])cc(C(C)C)cc1[N+](=O)[O-]`, the AC50 is 9.07 µM (active).
On to `Nc1ccc(Cl)cc1`, for which the outcome was inactive.
As for `c1nc[nH]n1`, the outcome was inactive.
For the molecule `C=CC(=O)OCC(CC)(COC(=O)C=C)COC(=O)C=C`, the AC50 is 1.03 µM (active).
Turning to `COCCOCCO`, the outcome was inactive.
Still for that read-out and setting: the same measure for `O=P(OCC(Br)CBr)(OCC(Br)CBr)OCC(Br)CBr` (stereo not given): “inactive”.
For the molecule `OCC(F)(F)OC(F)(F)C(F)(F)OC(F)(F)C(F)(F)OC(F)(F)F`, the outcome was inactive.
Regarding `N#Cc1cc([N+](=O)[O-])ccc1N`, the result was inactive.
The same measure, in the same setting: the same measure for `O=C(O)C(F)(F)OC(F)(F)C(F)(F)OC(F)(F)C(=O)O`: “inactive”; for `CCNc1nc(Cl)nc(NC(C)(C)C)n1`: “inactive”; for `Cc1ccc(O)cc1C`: “inactive”.
On the same count and under the same terms, for `COC(=O)C(F)(F)C(F)(F)OC(F)(C(F)(F)F)C(F)(F)OC(F)=C(F)F` (stereo not given) the value was “inactive”; for `CCCCN(CCCC)N=O`, “inactive”; for `CC(Cl)CN(C)C` (stereo not given), “inactive”.
As to `CCCCN(CCCC)SN(C)C(=O)Oc1cccc2c1OC(C)(C)C2`, the AC50 is 5.49 µM (active).
Take `Nc1ccc([N+](=O)[O-])cc1Cl`: the result was inactive.
As for `O=S1(=O)OCC2C(CO1)C1(Cl)C(Cl)=C(Cl)C2(Cl)C1(Cl)Cl` (stereo not given), the result was inactive.

The AC50 is the concentration giving half of the maximal activity seen.
